In PubChem BioAssay AID602449 (Sanford-Burnham Center for Chemical Genomics, 2012):
Values joined by “and” are separate entries in the source; they are usually repeats but may differ in a detail not shown here. Identical values can stand only once. Hit rate of the full screen: of about 360,000 compounds, about 5,000 (1.4%) were called active.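 Rule for the calls: active = inhibition of 50% or more, scaled per plate between neutral and stimulator controls; inactive = the rest.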 Only a selection was taken, and actives are over-represented in it overall. A structure can be active in one record and inactive in another.

Assay: mitochondrial permeability transition pore inhibitors, primary screen, biochemical, isolated mouse mitochondria, absorbance (AID 602449);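 note: 0% = DMSO wells given calcium and 100% = 1 mM EGTA wells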
Settings: Ca2+ swelling absorbance, 30 min, at 10 µM, stronger effect = higher value

| SMILES | inhibition |
| --- | --- |
| Cc1cc(C)c(NC(=O)CS(=O)CC(=O)Nc2cccnc2)c(C)c1 (configuration not stated) | -1.4% (inactive) |
| O=[N+]([O-])c1ccc(Sc2n[nH]c(-c3ccco3)n2)nc1 | -1.5% (inactive) |
| O=C(Nc1ccccc1Cc1ccccc1)c1ccc2c(c1)SC1=NS(=O)(=O)CCN12 | 1.9% (inactive) |
| CCNS(=O)(=O)c1ccc(NC(=O)c2cncc(Br)c2)cc1 | -1.5% (inactive) |
| COc1cccc(NC(=O)CSc2nnc(Cc3ccc(OC)c(OC)c3)o2)c1 | -0.5% (inactive) |
| COC(=O)c1ccc(Sc2ccc(F)cc2)c(N)c1 | -3% (inactive) |
| CCC(=O)OCc1c(C(F)(F)F)nn(C)c1Oc1cccc(C(F)(F)F)c1 | 1.5% (inactive) |
| S=C(NCCCc1ccccc1)Nc1ccc(Br)cc1 | 85.9% (active) |
| COc1cc(NC(=O)c2cncc(-c3ccc(C#N)cc3)c2)cc(C(=O)Nc2cccc(C(F)(F)F)c2)c1 | 93.8% (active) and 48.4% (inactive) |
| O=C(Cc1cccc2ccccc12)NNC(=O)Nc1ccc(Cl)cc1 | 72.6% (active) |
| O=C(CSc1nc(=O)n2ccccc2n1)Nc1ccc2c(c1)OCCO2 | -1.6% (inactive) |
| O=C(CSCc1ccc(Br)cc1)Nc1ccc(S(=O)(=O)N2CCCCCC2)cc1 | 58.6% (active) |
| Cc1ccc(C)c(S(=O)(=O)n2cnc3ccccc32)c1 | -3.1% (inactive) |
| c1ccc2c(CSCc3nc4ccccc4[nH]3)cccc2c1 | 74.4% (active) |
| O=C(NNC(=O)c1ccc(-n2cncn2)c([N+](=O)[O-])c1)c1ccccc1 | -2.8% (inactive) |
| O=C(NCc1ccncc1)C1CCN(C(=O)c2cccc(Cl)c2)CC1 | 0.5% (inactive) |
| CCn1c(=O)n(CC)c2cc(N3CCCC3)c(NC(=O)c3ccccc3Br)cc21 | 0.5% (inactive) |
| O=S1(=O)CC(N2CCC(Cc3ccccc3)CC2)CN1Cc1ccccc1 (configuration not stated) | 0.9% (inactive) |
| Cc1onc(-c2ccccc2)c1C(=O)N1CCN(S(=O)(=O)c2ccccc2C(F)(F)F)CC1 | 0.5% (inactive) |
| CCOc1ccc(NC(=O)CN(C)C(=O)CSc2ccccc2)cc1OCC | 1% (inactive) |
| CC1(C)S[C@@H]2[C@H](NC(=O)COc3ccccc3)C(=O)N2C1C(=O)OCc1ccccc1 (some centres not stated) | 2.2% (inactive) |
| NC(=O)C1CCN(C(=O)c2ccc(C(F)(F)F)cc2)CC1 | -3.2% (inactive) |
| CC12CN(NC(=O)c3ccc(Cl)cc3)C3(C#N)CC1CCC23C (configuration not stated) | 8.6% (inactive) |
| CC1=CC(=C(C#N)c2nc3ccccc3s2)C=C(C)N1c1ccc(F)cc1F | 1.2% (inactive) |
| Cc1ccc(-c2nc(C)sc2CC(=O)OCC(=O)Nc2c(F)cccc2F)cc1 | 0.8% (inactive) |

| SMILES | inhibition |
| --- | --- |
| CCOC(=O)N1CCC(Nc2c(NCCCN3CCN(c4ccc(OC)cc4)CC3)c(=O)c2=O)CC1 | 2.4% (inactive) |
| Cc1c(C)c(C)c(S(=O)(=O)N2CCC3(CC2)OCCO3)c(C)c1C | -0.6% (inactive) |
| COC(=O)C(Cc1c[nH]c2ccccc12)NC(=O)CCNC(=O)c1ccco1 (configuration not stated) | -1% (inactive) |
| O=C(NCCNc1ccc([N+](=O)[O-])cc1Cl)c1ccccc1F | 1% (inactive) |
| COc1ccc2oc(C(=O)N(CC(C)C)C3CCS(=O)(=O)C3)c(C)c2c1 (configuration not stated) | -1.1% (inactive) |
| CCOC(=O)CNC(=O)/C=C/c1c(Cl)cccc1Cl | 0.6% (inactive) |
| COc1ccc(C(=O)COC(=O)CN2C(=O)C3CC=CCC3C2=O)c(OC)c1 (configuration not stated) | -2.3% (inactive) |
| CNS(=O)(=O)c1ccc(C(=O)NCC(=O)NCCc2ccc3c(c2)OCCO3)cc1 | -1.7% (inactive) |
| COc1ccc(CCNC(=O)c2ccccc2-c2ccccc2C(=O)O)cc1OC | -0.5% (inactive) |
| Cc1ccc(OCCNC(=O)CNC(=O)c2ccc(C)c(C)c2)cc1 | -0.6% (inactive) |
| CCOCCCNC(=O)C1(O)c2cc(Br)ccc2NC(=O)N1c1ccc(C)c(C)c1 (configuration not stated) | 0.7% (inactive) |
| CC(=O)c1cccc(NC(=S)N2CCN(S(C)(=O)=O)CC2)c1 | 0.1% (inactive) |
| O=C(CCN1C(=O)c2ccccc2C1=O)NNC(=O)c1ccc(Cl)cc1Cl | -0.8% (inactive) |
| COc1ccc(C2c3[nH]c4ccccc4c3CCN2CCCn2cccn2)cc1C (configuration not stated) | -1.1% (inactive) |
| CCc1cc2c(NC(Cc3ccccc3)C(=O)O)ncnc2s1 (configuration not stated) | 1.6% (inactive) |
| Nc1nnc(SCC(=O)NCC(=O)Nc2ccc(F)c(F)c2F)s1 | -2.5% (inactive) |
| O=[N+]([O-])c1cc(Br)c(O)c(/C=N/Nc2nc3ccccc3s2)c1 | 82.3% (active) |
| COc1ccc(S(=O)(=O)NCCOc2ccccc2)cc1F | 0.7% (inactive) |
| Cc1c(C)n2c(SCC(=O)NC3CCCC3)nnc2[nH]c1=O | -1.2% (inactive) |
| O=C(Nc1ccc2cn[nH]c2c1)c1ccc(S(=O)(=O)N2CCOCC2)cc1 | -4.1% (inactive) |
| CSCCC(NC(=O)c1ccc(=O)n(C)n1)c1nc2ccccc2[nH]1 (configuration not stated) | -0.7% (inactive) |
| O=C(NCCOc1ccccc1F)Nc1ccc(Br)cc1 | 87.9% (active) |
| CCCC[C@@H]1CN=C(N)N1CCCC | 1.3% (inactive) |
| O=S(=O)(O)c1cc2onnc2c2ccccc12 | 0.1% (inactive) |
| CN(Cc1cnccn1)C(=O)c1cc(COc2cccc(C(F)(F)F)c2)on1 | 0% (inactive) |

| SMILES | inhibition |
| --- | --- |
| COc1ccccc1N(C(=O)Cn1nnc2ccccc21)C(C(=O)NCc1ccco1)c1ccc(C)o1 (configuration not stated) | 4% (inactive) |
| Cc1ccc(Nc2c(O)nc[nH]c2=O)cc1C | -0.6% (inactive) |
| CCc1oc(-c2ccc(OC)cc2)c(C(=O)OCCCCCO)c1C(C)OCCO (configuration not stated) | 0.2% (inactive) |
| O=C(NNS(=O)(=O)c1ccc(F)cc1)c1ccc([N+](=O)[O-])cc1Cl | -0.9% (inactive) |
| CC(C)NS(=O)(=O)c1ccc(NC(=O)c2cccnc2)cc1 | -1.5% (inactive) |
| CN(C)CCNC(=O)c1ccc(-c2cn3c(-c4ccc(Oc5ccccc5)cc4)cnc3cn2)cc1 | -1.4% (inactive) |
| CN(CC(=O)Nc1ccc(Cl)cc1)CC(=O)Nc1cccc2ccccc12 | 0.6% (inactive) |
| CSc1nsc(SCC(=O)Nc2cc(C(=O)O)ccc2C)n1 | -0.5% (inactive) |
| O=C(NNC(=S)NCc1ccccc1)c1ccc(OC(F)F)cc1 | -1.2% (inactive) |
| CCOC(=O)NC(C(F)(F)F)(C(F)(F)F)P(=O)(c1ccccc1)c1ccccc1 | -3.1% (inactive) |
| Cc1ccc(S(=O)(=O)NC2CCCCCC2)cc1C(N)=O | 1% (inactive) |
| COC(=O)c1c(C)[nH]c(C(=O)/C=C/c2ccc(Cl)cc2)c1C | 102% (active) |
| CN(CC(=O)Nc1ccccc1[N+](=O)[O-])Cc1ccc(Br)cc1 | 1.1% (inactive) |
| CC1CC(C)CN(CCOc2cccc3ccccc23)C1 (configuration not stated) | -1.7% (inactive) |
| COc1ccc(Cl)cc1C(=O)NNC(=S)NC1CCCC1 | -0.5% (inactive) |
| CC/C(O)=C1\C(=O)CC(C)(C)CC1=NCCc1nc2ccccc2[nH]1 | -1.5% (inactive) |
| O=C(CSc1ccc(C(F)(F)F)cc1[N+](=O)[O-])NCCOc1ccccc1 | 18% (inactive) |
| Fc1ccc2[nH]c3c(N4CCSCC4)ncnc3c2c1 | 80.7% (active) |
| COc1ccc(C)cc1NC(=S)Nc1ccccc1SC | 0.6% (inactive) |
| O=[N+]([O-])c1ccc(N/N=C/c2ccccc2)cc1 | 63.2% (active) |
| O=C(Nc1cccc(F)c1)c1coc(=O)c(Br)c1 | 92.1% (active) |
| CCCS(=O)(=O)N1CCCC(C(=O)NCCN2CCCCC2C)C1 (configuration not stated) | -1.3% (inactive) |
| CCN1C[C@@H]2[C@@H]3C(=O)N(C)C(=O)[C@@H]3[C@](C)(C1=O)N2C(=O)c1ccccc1 | -0.4% (inactive) |
| CC(C)(CCl)C(=O)Nc1ccc(Sc2ccc(F)cc2)cc1 | 73.1% (active) |
| CN1CCC(N(C)C(=O)c2ccc(Cl)c(S(=O)(=O)Nc3ccc(Cl)cc3)c2)CC1 | -0.7% (inactive) |

| SMILES | inhibition |
| --- | --- |
| COc1cccc(CNS(=O)(=O)c2ccc3c(c2)CC(C)N3C(=O)C2CCC2)c1 (configuration not stated) | 90.4% (active) |
| Cn1c(=O)c2cc(NC(=O)NCCc3cccs3)ccc2n1Cc1cccc(C(F)(F)F)c1 | 3.3% (inactive) |
| NC(N)=N/N=C/c1ccc(Cl)c([N+](=O)[O-])c1 | 90.5% (active) |
| CCCCNc1c(-c2cccc(Sc3ccc(OC)cc3)c2)nc2ccccn12 | 6.5% (inactive) |
| CC(=O)N/N=C(\C)c1ccc(Br)cc1Br | -4.6% (inactive) |
| CC1CCCCC12NC(=O)N(CC(=O)OCC(=O)NCc1ccc(F)cc1)C2=O (configuration not stated) | -0.2% (inactive) |
| OC(C#CCN1CCOCC1)(c1ccccc1)C1CCCCC1 (configuration not stated) | -2.4% (inactive) |
| O=C(NNC(=O)c1csc(-c2cccnc2)n1)Nc1ccc(Cl)cc1 | 56.5% (active) |
| NC[C@H](Cc1ccccc1)NCCc1cc(C(F)(F)F)cc(C(F)(F)F)c1 | 88.5% (active) |
| O=C(c1ccccn1)c1ncc(C(F)(F)F)cc1Cl | -0.8% (inactive) |
| COc1ccc(C(=O)NC2CCCc3c2cnn3-c2cccc(C)c2C)c(OC)n1 (configuration not stated) | 71% (active) |
| CCCCn1c(N)c(N(CC(C)C)C(=O)c2ccc(Br)o2)c(=O)[nH]c1=O | -1.5% (inactive) |
| COC(=O)c1noc(C)c1-c1ccnn1C(=O)c1ccc(Cl)cc1 | 5% (inactive) |
| Cn1c(=O)c2c(nc(CN3CCOCC3)n2Cc2ccccc2)n(C)c1=O | 0.1% (inactive) |
| Brc1ccc(CSc2ccc(-c3ccco3)nn2)cc1 | 57.6% (active) |
| COc1ccc(N(CC(=O)N2CCOCC2)S(=O)(=O)c2ccccc2)cc1Cl | 1.3% (inactive) |
| COc1cccc(-c2cc3nc(NCc4ccccc4OC)n(C)c(=O)c3s2)c1 | 1.9% (inactive) |
| COc1ccc(C(=O)NC2(C(F)(F)F)NC(=O)N(CCCc3ccccc3)C2=O)c(OC)c1OC (configuration not stated) | 11.9% (inactive) |
| C=C1c2c(Cl)ccc(O)c2C(O)=C2C(=O)[C@]3(O)C(O)=C(C(N)=O)C(=O)[C@@H](N(C)C)[C@@H]3[C@@H](O)C12 (some centres not stated) | 80.1% (active) |
| N#CCCN(C(=O)Nc1ccc(Cl)c(Cl)c1)C1CCCCC1 | 20.5% (inactive) |
| CCc1nc2c(=O)[nH]cnc2o1 | -1.8% (inactive) |
| Cc1cccc(NS(=O)(=O)c2cccc(C(=O)NNC(=O)c3ccccc3O)c2)c1 | 6.9% (inactive) |
